Source: PubChem BioAssay (Sanford-Burnham Center for Chemical Genomics)
Rows were chosen to be rich in hits. Some 31% of all compounds tested hit in one or more screens of this group.
CYP2C9 inh = inhibitors of human CYP2C9 | P11712 | CYP2C9 Supersomes, luciferin-H conversion, luminescence | inhibition, % at 5 µM | hit rate 20% among 96,000 | AID 777;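 active = blocking of liver enzyme CYP2C9 beyond about 50% at 5 µM, limit read from the data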
Target sequence (P11712 whole entry, looked up): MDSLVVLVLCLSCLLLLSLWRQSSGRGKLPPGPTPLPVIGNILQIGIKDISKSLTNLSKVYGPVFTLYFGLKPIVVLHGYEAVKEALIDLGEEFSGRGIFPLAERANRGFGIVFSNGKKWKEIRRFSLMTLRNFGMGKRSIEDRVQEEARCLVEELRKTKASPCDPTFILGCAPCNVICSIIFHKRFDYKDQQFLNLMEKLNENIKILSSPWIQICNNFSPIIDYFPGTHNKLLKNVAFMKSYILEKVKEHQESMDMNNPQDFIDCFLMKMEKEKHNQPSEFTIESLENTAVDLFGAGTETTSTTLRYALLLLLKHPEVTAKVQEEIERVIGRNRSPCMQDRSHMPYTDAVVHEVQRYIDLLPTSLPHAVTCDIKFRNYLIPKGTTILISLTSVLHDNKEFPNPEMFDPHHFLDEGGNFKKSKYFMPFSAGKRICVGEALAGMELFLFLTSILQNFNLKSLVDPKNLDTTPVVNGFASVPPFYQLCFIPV
PLAP act = activates human placental alkaline phosphatase | P05187 | purified PLAP enzyme, luminescent substrate read-out; hits give high values | activation fold at 20 µM | hit rate 1.2% among 96,000 | AID 696; in the data active = activation fold above about 2
CYP2C19 inh = inhibitors of human CYP2C19. P33261. CYP2C19 Supersomes, luciferin-H EGE luminescence, 30 min. hit rate 21% among 96,000. inhibition, % at 5 µM;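 active = CYP2C19 inhibition above a set limit at 5 µM in the primary screen, cut at about 50% in these data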;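 also: plate controls were negative control wells for no effect and 2.5 mM tranylcypromine positive control for full effect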
CYP2C9 act = activators of human CYP2C9; P11712; recombinant CYP2C9, luciferin-H conversion, luminescence; hits give high values; factor 1 = untreated enzyme, 0 = blocked; activation factor at 5 µM; hit rate 1.4% among 96,000;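 active = activation factor of 2 or more for CYP2C9 at a 5 µM dose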;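 also: 0 = sulfaphenazole-blocked wells and 1 = vehicle-only wells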
CYP2C19 act = increases human CYP2C19 enzyme activity; P33261; recombinant CYP2C19, luciferin-H EGE luminescence; hits give high values; 0 = fully inhibited enzyme, 1 = untreated enzyme; activation factor at 5 µM; 96,000 tested, under 10 active; AID 1025;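 active = activation factor of at least 2 at 5 µM in the primary screen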;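 also: 0 = wells with 2.5 mM tranylcypromine and 1 = vehicle-only wells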
* = called active by the depositor.

What do the screens show for `CO/N=C(/CS(=O)Cc1ccc(Cl)cc1)c1ccc(Cl)cc1` (centres undefined)?
CYP2C9 inh: 56*; PLAP act: 0.8; CYP2C19 inh: 96*; CYP2C9 act: 0.4; CYP2C19 act: 0

What do the screens show for `CCOC(=O)N1CCN(c2c(F)cc3[nH]c(=S)[nH]c3c2Br)CC1`?
CYP2C9 inh: 70*; PLAP act: 1.2; CYP2C19 inh: 42; CYP2C9 act: 0.3; CYP2C19 act: 0.6

Results for C=C(C)CSc1nnc2n(C)c(=O)c3c4c(sc3n12)CCC4 ?
CYP2C9 inh: 56*; PLAP act: 0.9; CYP2C19 inh: 55*; CYP2C9 act: 0.4; CYP2C19 act: 0.5

How did Cc1nc(C)n(CC(O)COc2ccc3cc(Br)ccc3c2)n1 (centres undefined) do in these assays?
CYP2C9 inh: -6; PLAP act: 1.4; CYP2C19 inh: 36; CYP2C9 act: 1.1; CYP2C19 act: 0.6

How did Oc1ccc2ccccc2c1C=Nc1cc(C(F)(F)F)ccc1N1CCCC1 do in these assays?
CYP2C9 inh: 30; PLAP act: 1; CYP2C19 inh: -1; CYP2C9 act: 0.7; CYP2C19 act: 1

What do the screens show for `COc1ccc(CCC(=O)N2CC(C)OC(C)C2)cc1` (centres undefined)?
CYP2C9 inh: 10; PLAP act: 1.2; CYP2C19 inh: 28; CYP2C9 act: 0.9; CYP2C19 act: 0.7

How did NC(=O)C1CCN(C(=O)N2c3ccccc3Sc3ccccc32)CC1 do in these assays?
CYP2C9 inh: 2; PLAP act: 1.5; CYP2C19 inh: 22; CYP2C9 act: 1; CYP2C19 act: 0.8

Results for COc1ccc(S(=O)(=O)N/N=C(/C)c2ccc(Cl)cc2)cc1 ?
CYP2C9 inh: 79*; PLAP act: 1; CYP2C19 inh: 84*; CYP2C9 act: 0.2; CYP2C19 act: 0.2

Results for CCn1nc([N+](=O)[O-])c(C(C#N)c2nc3cc(C(F)(F)F)ccc3s2)c(Cl)c1=O (centres undefined) ?
CYP2C9 inh: 30; PLAP act: 1; CYP2C19 inh: 9; CYP2C9 act: 0.7; CYP2C19 act: 0.9

Results for Cc1ccccc1Cc1c(C)nc2c(C(=O)NCc3ccc4c(c3)OCO4)cnn2c1C ?
CYP2C9 inh: 15; PLAP act: 0.9; CYP2C19 inh: 9; CYP2C9 act: 0.8; CYP2C19 act: 0.9

How did N#Cc1c(-c2ccccc2)cc(C2CC2)nc1SCC(=O)c1cccs1 do in these assays?
CYP2C9 inh: 43; PLAP act: 1; CYP2C19 inh: 14; CYP2C9 act: 0.6; CYP2C19 act: 0.9

Results for COCCn1c(N)c(C(=O)OCc2ccccc2)c2nc3ccccc3nc21 ?
CYP2C9 inh: 62*; PLAP act: 1.7; CYP2C19 inh: 38; CYP2C9 act: 0.4; CYP2C19 act: 0.6

How did COc1cccc(C(=O)Nc2cccc(SC)c2)c1 do in these assays?
CYP2C9 inh: 41; PLAP act: 0.7; CYP2C19 inh: 87*; CYP2C9 act: 0.6; CYP2C19 act: 0.1

Results for Cc1ccc(C(=O)Nc2cc3c(cc2Cl)OCCCO3)cc1 ?
PLAP act: 0.9

What do the screens show for `CN(C)S(=O)(=O)c1ccc(C(=O)OCn2nnc3ccccc3c2=O)cc1`?
CYP2C9 inh: 59*; PLAP act: 1.3; CYP2C19 inh: 5; CYP2C9 act: 0.4; CYP2C19 act: 1

Results for CSc1nc(NC(C)(C)C)nc(Oc2ccc(=O)n(C)n2)n1 ?
CYP2C9 inh: -9; PLAP act: 0.8; CYP2C19 inh: -4; CYP2C9 act: 1.1; CYP2C19 act: 1

How did Cn1c(=O)c2c(nc(Oc3ccc4ccccc4c3)n2C)n(C)c1=O do in these assays?
CYP2C9 inh: 19; PLAP act: 1.3; CYP2C19 inh: 22; CYP2C9 act: 0.8; CYP2C19 act: 0.8

What do the screens show for `Clc1ccc(Cn2ncc3c(N4CCOCC4)ncnc32)cc1`?
CYP2C9 inh: 20; PLAP act: 1; CYP2C19 inh: 67*; CYP2C9 act: 0.8; CYP2C19 act: 0.3

What do the screens show for `O=C(C1CCN(S(=O)(=O)c2cccc3cccnc23)CC1)N1CCc2ccccc21`?
CYP2C9 inh: -112; PLAP act: 1; CYP2C19 inh: 43; CYP2C9 act: 2.1*; CYP2C19 act: 0.6

What do the screens show for `CC1(C(=O)NC2CCCCCCC2)CCC(=O)N1Cc1cccs1` (centres undefined)?
CYP2C9 inh: -28; PLAP act: 1.4; CYP2C19 inh: 71*; CYP2C9 act: 1.3; CYP2C19 act: 0.3
